# High-throughput results deposited in PubChem BioAssay by Johns Hopkins Ion Channel Center.
# KCNQ2 inh – rat KCNQ2 potassium channel inhibitors, primary screen, cell-based, CHO-K1, FluxOR thallium flux, B-score. Potassium voltage-gated channel subfamily KQT member 2 (Rattus norvegicus), O88943. 20 min; stronger effect = lower value. B-score at 10 µM. actives 1.1% (n = 310,000);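 active = fluorescence ratio B-score at most minus 3 library SDs, with starting brightness B-score within 2 library SDs, cut at about -5.5 in these data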
# KCNQ2 enhance – potentiators of rat KCNQ2 potassium channel | Potassium voltage-gated channel subfamily KQT member 2 (Rattus norvegicus), O88943 | CHO-K1 KCNQ2, FluxOR thallium flux fluorescence; stronger effect = higher value | B-score at 10 µM | actives 0.54% (n = 310,000);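 active = fluorescence ratio B-score at least 3 SD of library B-scores, with initial fluorescence B-score within 3 of them, cut at about 5.3 in these data; same plate scores as AID 2156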;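 also: B-score of peak minus minimum over baseline fluorescence ratio after K+ and Tl+ stimulus; positive B-score means potentiation of KCNQ2 with more thallium influx and brighter signal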
# Kir21 conf inh – mouse Kir2.1 channel blockers, retest, confirmation, cell-based, FluxOR thallium flux, duplicate; Kir2.1-expressing cells, FluxOR thallium flux fluorescence; stronger effect = lower value; Tl flux remaining, % of negative control (stronger effect = lower value), % at 10 µM; shares compounds with KCNQ2 enhance; actives 41% (n = 2,300);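 active = Primary-screen hit whose thallium flux fell at least 3 control SD below untreated wells in both duplicates, with normal baseline fluorescence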;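 also: 0% = blank wells without stimulus and 100% = stimulated no-compound controls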
# HEK293 ctr – alters thallium flux in parental HEK293 cells, Kir2.1 counter-screen | shares compounds with KCNQ2 enhance | FluxOR thallium flux fluorescence; 0% = unstimulated blank wells | FluxOR signal as % of negative control (100 = no effect), % at 10 µM | actives 19% (n = 2,300) | AID 2105;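 active = dye signal at least 3 control SD above or below untreated wells in both duplicates, raw fluorescence within 3, either direction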;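 also: percent is based on the flux ratio of peak minus minimum fluorescence over baseline F0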
# CHO-K1 ctr – nonspecific thallium flux increase in parental CHO-K1, confirmation, counter-screen for KCNQ2 potentiator project, cell-based, FluxOR thallium flux, duplicate; AID 2282, 2010; activity increase over 3SD of controls, % at 10 µM; shares compounds with KCNQ2 enhance; parental CHO-K1 cells, FluxOR thallium flux fluorescence; zero = vehicle mean+3SD, 100% = vehicle-minus-blank window; actives 43% (n = 1,200);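 active = signal rise of at least 3 SD above the untreated control mean, in both duplicate wells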;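 also: counter screen of KCNQ2 potentiator hits so any rise reflects channel-independent effects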
# KCNQ1 pot spec – human KCNQ1 channel potentiation off-target, confirmation, selectivity assay for KCNQ2 potentiator project, cell-based, CHO, FluxOR thallium flux | CHO KCNQ1 stable, FluxOR thallium flux fluorescence; beyond 3SD, as % of vehicle-control signal | activation over 3SD threshold, % at 10 µM | AID 2283, 2010 | actives 28% (n = 1,200) | shares compounds with KCNQ2 enhance;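 active = fluorescence ratio rise of at least 3 SD of vehicle wells above their mean, in both replicate wells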;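 also: 0% = vehicle mean plus 3 SD and 100% = vehicle minus unstimulated blank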
# KCNQ2 pot confirm – rat KCNQ2 channel potentiators, confirmation, cell-based, CHO, FluxOR thallium flux, duplicate. shares compounds with KCNQ2 enhance. CHO-KCNQ2 cells, FluxOR thallium flux fluorescence. potentiation, less the hit threshold, % at 10 µM. actives 68% (n = 1,200). AID 2287, 2010;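 active = fluorescence ratio rising 3 SD or more over the vehicle control mean in both replicates, plus primary screen hit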;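 also: peak minus minimum thallium fluorescence divided by baseline after K/Tl stimulus; 0% = vehicle mean plus 3 SD and 100% = vehicle minus unstimulated blank difference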
# Kir21 spec – mouse Kir2.1 channel activation off-target, confirmation, selectivity assay for KCNQ2 potentiator project, cell-based, HEK293, FluxOR thallium flux. shares compounds with KCNQ2 enhance. HEK293 Kir2.1, FluxOR thallium flux fluorescence. activity over 3SD threshold, % at 10 µM. actives 2% (n = 1,200). AID 2345, 2010;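 active = fluorescence ratio rise of at least 3 SD above the vehicle-control mean, seen in both replicates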;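 also: 0% = vehicle mean plus 3 SD and 100% = vehicle minus no-stimulus blank window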
# KCNQ2 W236L pot – potentiators of retigabine-insensitive KCNQ2 W236L, mechanism study for KCNQ2 potentiator project, cell-based, rat KCNQ2 W236L, CHO, automated patch clamp; shares compounds with KCNQ2 enhance; automated patch clamp current; current increase over 3SD of negative controls (%), stronger effect = higher value, % at 25 µM; actives 10% (n = 940);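 active = current increase at least 3 SD of the untreated controls above them in both duplicate recordings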
# Target sequence (O88943 whole entry W236L, looked up): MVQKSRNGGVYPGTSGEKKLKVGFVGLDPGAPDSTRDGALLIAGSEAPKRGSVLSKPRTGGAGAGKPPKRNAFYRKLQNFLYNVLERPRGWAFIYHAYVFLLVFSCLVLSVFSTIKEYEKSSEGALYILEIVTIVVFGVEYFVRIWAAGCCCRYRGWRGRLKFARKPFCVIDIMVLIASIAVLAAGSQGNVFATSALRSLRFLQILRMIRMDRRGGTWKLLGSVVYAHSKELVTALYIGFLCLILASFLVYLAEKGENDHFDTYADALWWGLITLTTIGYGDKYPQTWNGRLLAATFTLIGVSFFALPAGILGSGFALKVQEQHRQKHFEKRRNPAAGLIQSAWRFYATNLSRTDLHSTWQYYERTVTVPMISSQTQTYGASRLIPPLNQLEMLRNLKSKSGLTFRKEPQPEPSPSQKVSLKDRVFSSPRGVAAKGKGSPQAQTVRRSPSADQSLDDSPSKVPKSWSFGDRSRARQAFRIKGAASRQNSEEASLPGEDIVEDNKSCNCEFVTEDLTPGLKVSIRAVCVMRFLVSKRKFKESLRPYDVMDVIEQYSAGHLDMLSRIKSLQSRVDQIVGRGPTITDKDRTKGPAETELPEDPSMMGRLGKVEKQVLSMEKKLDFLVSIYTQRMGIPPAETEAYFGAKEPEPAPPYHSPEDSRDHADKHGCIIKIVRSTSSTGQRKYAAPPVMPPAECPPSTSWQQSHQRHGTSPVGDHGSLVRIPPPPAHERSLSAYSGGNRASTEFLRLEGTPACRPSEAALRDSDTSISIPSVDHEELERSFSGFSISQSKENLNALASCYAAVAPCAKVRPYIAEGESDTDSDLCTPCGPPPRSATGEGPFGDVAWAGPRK
# Starred values were filed as active, the others as inactive; i = inactive; . = not tested or not shown. Only some compounds are listed: those with a hit (about 1.6% of all), similar ones and a draw of the others.
SMILES,KCNQ2 inh,KCNQ2 enhance,Kir21 conf inh,HEK293 ctr,others
S=C(Nc1ccc(Oc2ccccc2)cc1)Nc1cccnc1,i,18*,i,i,CHO-K1 ctr=8.9*;KCNQ1 pot spec=-4;KCNQ2 pot confirm=83*;Kir21 spec=-29;KCNQ2 W236L pot=4.7%*
Cc1ccc(NC(=S)NCCc2c[nH]c3ccccc23)c(C)c1,i,.,76%*,i,
N#Cc1ccc(CSc2nnc(Cc3cccs3)n2Cc2ccco2)cc1,i,.,53%*,i,
COc1ccc(C2(C(=O)Nc3ccc(C)c(C)c3)CCOCC2)cc1,i,.,.,.,
O=C1ON=C(c2ccccc2)/C1=C/c1ccc(O)c(O)c1,i,6.8*,70%*,i,CHO-K1 ctr=-4;KCNQ1 pot spec=-6;KCNQ2 pot confirm=-1;Kir21 spec=-71;KCNQ2 W236L pot=i
Cc1cc(C)c(S(=O)(=O)N2CCC(C(=O)NCc3ccc(Cl)cc3Cl)CC2)c(C)c1,i,6*,i,i,CHO-K1 ctr=-5;KCNQ1 pot spec=-52;KCNQ2 pot confirm=-2;Kir21 spec=-36
O=C(NCCCN1CCOCC1)c1cc(-c2ccc3c(c2)OCO3)nc2ccccc12,i,.,.,.,
C=CCn1c(SC/C=C/c2ccccc2)nnc1-c1sc(N)nc1C,i,.,60%*,i,
N#Cc1ccc(Cn2c(-c3ccc(F)cc3)noc2=O)cc1,i,.,.,.,
Cc1ccnc(Nc2nc(-c3sc(C)nc3C)cs2)c1,i,2.9,.,.,
O=C(O)CCSc1ncnc2sc(-c3ccccc3)cc12,i,9.6*,i,198%*,CHO-K1 ctr=17*;KCNQ1 pot spec=3.1*;KCNQ2 pot confirm=33*;Kir21 spec=-21;KCNQ2 W236L pot=16%*
O=C(CCS(=O)(=O)c1ccc(Br)s1)NC1CCCCCC1,i,1.2,i,70%*,
CCOC(=O)Cc1csc(NC(=S)NC(=O)CC(C)C)n1,i,.,.,.,
CCN(C(=O)Cc1c(C(=O)O)n(C)c2ccccc12)c1cccc(C)c1,i,1.4,.,.,
Cc1ccc(S(=O)c2snnc2C)cc1 (stereo not drawn),i,.,.,.,
COc1cc2ncnc(N[C@H](C)c3ccccc3)c2cc1OC,i,3.6,.,.,
COc1ccc(Cl)c(OC)c1C(=O)NC(=O)Nc1c(F)cc(F)cc1F,i,.,.,.,
O=CNCCCc1nc2ccccc2n1CCc1ccccc1,i,.,.,.,
COc1cc(C(=S)N2CCCCC2)ccc1OCC(=O)N1CCCC1,i,0.68,.,.,
COc1ccc(C(=O)NCc2nnc(SCC(=O)NCc3ccco3)o2)cc1OC,i,0.45,.,.,
NC(=O)C1CCN(C(=O)c2cc3c(s2)CCCC3)CC1,i,.,i,i,
COc1ccc(CNC(=O)CCC(=O)Nc2ccc(Cl)cc2)cc1,i,.,.,.,
Cc1c(C)n(CCN(C)C)c2ccc(C(=O)OCCN(C)C)cc12,i,2.1,.,.,
CCOC(=O)c1sc(NC(=O)Cc2c(F)cccc2Cl)nc1C,i,.,.,.,
CCC1CCc2sc(C(=O)N(C)CC(=O)Nc3ccc(N4CCOCC4)cc3)cc2C1 (stereo not drawn),i,0.07,.,.,
SMILES,KCNQ2 inh,KCNQ2 enhance,Kir21 conf inh,HEK293 ctr,others
C/C=C(\C)C(=O)NCCN1C2=NC[C@H](Cc3ccccc3)N2C[C@H]1Cc1ccc(O)cc1,i,0.1,.,.,
Cc1cc(C)n2nc(C(=O)N/N=C/c3ccco3)nc2n1,i,.,.,.,
O=C1CSC(c2cccs2)N1c1ccccc1 (stereo not drawn),i,0.72,.,.,
CCN(CC)CCN(C(=O)c1ccc2c(c1)CCCC2)c1nc2ccc(C)cc2s1,i,.,.,.,
CCn1c(=O)c(C(=O)Nc2ccccc2C)c(O)c2ccccc21,i,.,.,.,
O=C(CSc1nc2ccccc2c(=O)n1CC1CCCCC1)N1CCOCC1,i,.,.,.,
Cc1nc(N2CCCCC2)c2c(C)c(C(=O)Nc3ccc4c(c3)OCCO4)sc2n1,i,0.67,.,.,
Cc1ccc(C(C)NC(=S)NCc2ccc(F)cc2)cc1C (stereo not drawn),i,8.1*,68%*,i,CHO-K1 ctr=0.0*;KCNQ1 pot spec=45*;KCNQ2 pot confirm=33*;Kir21 spec=-73;KCNQ2 W236L pot=i
O=C(O)c1cnn(-c2nc(-c3cccc(F)c3)cs2)c1C(F)(F)F,i,0.46,.,.,
COc1cccc(NC(=O)NC(C)C2CC3CCC2C3)c1 (stereo not drawn),i,12*,i,i,CHO-K1 ctr=-29;KCNQ1 pot spec=-12;KCNQ2 pot confirm=0;Kir21 spec=-30;KCNQ2 W236L pot=i
O=C(Cc1cccc2ccccc12)Nc1ccc(N2CCOCC2)cc1,i,1.3,.,.,
O=C(NCc1ccc(Cl)cc1)c1ccccc1Oc1ccccc1,i,8.8*,i,i,CHO-K1 ctr=110*;KCNQ1 pot spec=-12;KCNQ2 pot confirm=12*;Kir21 spec=-49;KCNQ2 W236L pot=i
CCCCn1c(NC(=O)C2CCCCC2)nc2ccccc21,i,9.6*,i,i,CHO-K1 ctr=3.9*;KCNQ1 pot spec=-15;KCNQ2 pot confirm=16*;Kir21 spec=-38;KCNQ2 W236L pot=i
COC(=O)c1ccccc1C(=O)N1CCCC(CNC(=O)c2ccc(F)cc2)C1 (stereo not drawn),i,0.83,.,.,
CC(O)CNCCCOc1ccc(Cl)cc1C(C)(C)C (stereo not drawn),i,.,32%*,i,
COc1ccccc1NC(=S)NCCc1c[nH]c2ccccc12,i,0.21,72%*,i,
CC(Oc1cccc(Cl)c1)C(=O)Nc1ccccc1C(=O)N1CCCCC1 (stereo not drawn),i,.,.,.,
